Measured values as given in PubChem BioAssay AID1159580 (chemical genetic matrix, 2015).
About 2,000 (36%) of roughly 5,500 compounds were called active. Inconclusive results (about 18%) are left out. Cut-off read from the data, not from the text of the source: active = normalized growth mostly below about 0.91 (no sharp cut-off); inconclusive = no clear call, values can overlap the other calls; inactive = mostly above about 0.92. The list shows a part of the results.

Assay: chemical genetic growth profiling, strain panel (AID 1159580);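 note: tested at 20 µM; growth read once vehicle control cultures reached saturation at 30 °C; 1 = growth at the plate median or of vehicle wells; lower values mean less growth of the strain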
Details: growth OD

Measured: normalized growth

O=C1C[C@@H](c2ccccc2)Oc2cc(O)cc(O)c21
inactive: S. cerevisiae deletion strains, locus YBR021W, strain FUR4, hits give low values 0.958 | S. cerevisiae deletion strains, locus YBR229C, strain ROT2, hits give low values 0.927 | S. cerevisiae deletion strains, locus YCL029C, strain bik1, hits give low values 0.939 | S. cerevisiae deletion strains, locus YDL035C, strain GPR1, hits give low values 0.884 | S. cerevisiae deletion strains, locus YDL074C, strain BRE1, hits give low values 0.858 | S. cerevisiae deletion strains, locus YDL101C, strain DUN1, hits give low values 0.899 | S. cerevisiae deletion strains, locus YDL134C, strain PPH21, hits give low values 0.903 | S. cerevisiae deletion strains, locus YDL185W, strain tfp1, hits give low values 0.932 | S. cerevisiae deletion strains, locus YDR101C, strain arx1, hits give low values 0.943 | S. cerevisiae deletion strains, locus YDR150W, strain NUM1, hits give low values 0.949 | S. cerevisiae deletion strains, locus YDR162C, strain NBP2, hits give low values 0.859 | S. cerevisiae deletion strains, locus YDR388W, hits give low values 0.95 | S. cerevisiae deletion strains, locus YEL061C, strain CIN8, hits give low values 0.957 | S. cerevisiae deletion strains, locus YER110C, hits give low values 0.924 | S. cerevisiae deletion strains, locus YER155C, strain BEM2, hits give low values 0.955 | S. cerevisiae deletion strains, locus YER167W, strain BCK2, hits give low values 0.947 | S. cerevisiae deletion strains, locus YGL078C, strain dbp3, hits give low values 0.947 | S. cerevisiae deletion strains, locus YGL086W, strain mad1, hits give low values 1 | S. cerevisiae deletion strains, locus YGR078C, strain PAC10, hits give low values 0.86 | S. cerevisiae deletion strains, locus YHR030C, strain SLT2, hits give low values 0.97 | S. cerevisiae deletion strains, locus YHR079C, strain IRE1 (second series), hits give low values 0.952 | S. cerevisiae deletion strains, locus YHR094C, strain hxt1, hits give low values 0.934 | S. cerevisiae deletion strains, locus YHR129C, strain ARP1, hits give low values 0.942 | S. cerevisiae deletion strains, locus YHR200W, strain rpn10, hits give low values 0.942 | S. cerevisiae deletion strains, locus YIL066C, strain RNR3, hits give low values 0.887 | S. cerevisiae deletion strains, locus YIL073C, strain SPO22, hits give low values 0.91 | S. cerevisiae deletion strains, locus YIL125W, strain kgd1, hits give low values 0.957 | S. cerevisiae deletion strains, locus YIR030C, strain dcg1, hits give low values 0.942 | S. cerevisiae deletion strains, locus YJL095W, strain BCK1, hits give low values 0.816 | S. cerevisiae deletion strains, locus YJL134W, strain LCB3, hits give low values 0.963 | S. cerevisiae deletion strains, locus YJL168C, strain set2, hits give low values 0.961 | S. cerevisiae deletion strains, locus YJL187C, strain SWE1 (second series), hits give low values 0.893 | S. cerevisiae deletion strains, locus YJR043C, strain POL32, hits give low values 0.906 | S. cerevisiae deletion strains, locus YJR075W, strain HOC1, hits give low values 0.919 | S. cerevisiae deletion strains, locus YKL068W, hits give low values 0.949 | S. cerevisiae deletion strains, locus YKL085W, strain MDH1 (second series), hits give low values 0.929 | S. cerevisiae deletion strains, locus YKL085W, strain MDH1, hits give low values 0.929 | S. cerevisiae deletion strains, locus YKL190W, strain CNB1, hits give low values 0.955 | S. cerevisiae deletion strains, locus YLR039C, strain RIC1, hits give low values 0.711 | S. cerevisiae deletion strains, locus YLR102C, strain apc9, hits give low values 0.957 | S. cerevisiae deletion strains, locus YLR262C, strain YPT6, hits give low values 0.656 | S. cerevisiae deletion strains, locus YLR268W, strain sec22, hits give low values 0.943 | S. cerevisiae deletion strains, locus YLR330W, strain CHS5, hits give low values 0.946 | S. cerevisiae deletion strains, locus YLR371W, strain rom2, hits give low values 0.968 | S. cerevisiae deletion strains, locus YML016C, strain PPZ1, hits give low values 0.96 | S. cerevisiae deletion strains, locus YML124C, strain tub3, hits give low values 0.947 | S. cerevisiae deletion strains, locus YMR078C, strain ctf18, hits give low values 0.929 | S. cerevisiae deletion strains, locus YMR307W, strain GAS1, hits give low values 0.742 | S. cerevisiae deletion strains, locus YNL067W, strain RPL9B, hits give low values 0.884 | S. cerevisiae deletion strains, locus YNL128W, strain TEP1, hits give low values 0.936 | S. cerevisiae deletion strains, locus YNL153C, strain GIM3, hits give low values 0.895 | S. cerevisiae deletion strains, locus YNL233W, strain BNI4, hits give low values 0.886 | S. cerevisiae deletion strains, locus YNL250W, strain rad50, hits give low values 0.954 | S. cerevisiae deletion strains, locus YNL271C, strain bni1, hits give low values 0.93 | S. cerevisiae deletion strains, locus YNL322C, strain KRE1, hits give low values 0.938 | S. cerevisiae deletion strains, locus YNR052C, strain pop2, hits give low values 0.943 | S. cerevisiae deletion strains, locus YOL012C, strain htz1 0.987 | S. cerevisiae deletion strains, locus YOL147C, strain pex11, hits give low values 0.933 | S. cerevisiae deletion strains, locus YOR061W, strain CKA2, hits give low values 0.934 | S. cerevisiae deletion strains, locus YOR069W, strain VPS5, hits give low values 0.943 | S. cerevisiae deletion strains, locus YOR136W, strain idh2, hits give low values 0.968 | S. cerevisiae deletion strains, locus YOR144C, strain elg1, hits give low values 0.945 | S. cerevisiae deletion strains, locus YOR316C, strain cot1, hits give low values 0.943 | S. cerevisiae deletion strains, locus YPL055C, strain LGE1, hits give low values 0.844 | S. cerevisiae deletion strains, locus YPL241C, strain CIN2, hits give low values 0.955 | S. cerevisiae deletion strains, locus YPR119W, strain clb2, hits give low values 0.949 | S. cerevisiae deletion strains, locus YPR141C, strain kar3, hits give low values 0.955 | S. cerevisiae deletion strains, locus YPR163C, strain tif3, hits give low values 0.927 | S. cerevisiae deletion strains, strain wtn01, hits give low values 0.99 | S. cerevisiae strains, strain wild type, hits give low values 0.927
active: S. cerevisiae deletion strains, locus YDL192W, strain arf1, hits give low values 0.871 | S. cerevisiae deletion strains, locus YDR318W, strain mcm21, hits give low values 0.875 | S. cerevisiae deletion strains, locus YDR502C, strain sam2, hits give low values 0.892 | S. cerevisiae deletion strains, locus YGL248W, strain PDE1, hits give low values 0.884 | S. cerevisiae deletion strains, locus YGR135W, strain pre9, hits give low values 0.843 | S. cerevisiae deletion strains, locus YGR252W, strain gcn5, hits give low values 0.595 | S. cerevisiae deletion strains, locus YKL009W, strain mrt4, hits give low values 0.847 | S. cerevisiae deletion strains, locus YKR001C, strain vps1, hits give low values 0.878 | S. cerevisiae deletion strains, locus YLR058C, strain SHM2, hits give low values 0.887 | S. cerevisiae deletion strains, locus YLR342W, strain FKS1 (second series), hits give low values 0.79 | S. cerevisiae deletion strains, locus YLR418C, strain cdc73, hits give low values 0.711 | S. cerevisiae deletion strains, locus YML032C, strain rad52, hits give low values 0.864 | S. cerevisiae deletion strains, locus YMR223W, strain ubp8, hits give low values 0.862 | S. cerevisiae deletion strains, locus YNL298W, strain CLA4, hits give low values 0.877 | S. cerevisiae deletion strains, locus YNL307C, strain MCK1, hits give low values 0.901 | S. cerevisiae deletion strains, locus YOR184W, strain ser1, hits give low values 0.757 | S. cerevisiae deletion strains, locus YPR167C, strain met16, hits give low values 0.909
